Data taken from PubChem BioAssay (NCATS).
Records with an inconclusive call do not appear. The source made the active and inactive calls. Calls follow the shape of the dose curve; as a rule, active = well fitted curve in the direction sought with a large enough effect; inconclusive = small, poorly fitted or top-dose-only effect, or another doubt; inactive = no such curve, though single readings can be large; an effect the other way counts as inactive or inconclusive.

How the values were obtained:
CRL-7250 = normal cell line; experiment: Cytotoxic Profiling of Annotated Libraries Using Quantitative High-Throughput Screening (AID 1296008); conditions: Five cell lines viability, CellTiter-Glo ATP luminescence, 48-72 h; max response: hits give low values; also: nearly all actives have a fitted effect of over 60% in size; as to max response: % is scaled to controls: 0 for no effect and ±100 for the full control effect
Method in brief: (§1)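 Cytotoxicity was measured as CellTiter-Glo ATP luminescence, read after 10 min at room temperature. Compound treatment of the cells lasted 48 or 72 hr at 37 degrees Celsius in a qHTS format.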

HEK293 = experiment: as above; conditions: Five cell lines viability, CellTiter-Glo ATP luminescence, 48-72 h; max response: hits give low values
Method in brief: as §1

HaCat = experiment: as above; conditions: Five cell lines viability, CellTiter-Glo ATP luminescence, 48-72 h; max response: hits give low values
Method in brief: as §1

KB-3-1 = experiment: as above; conditions: Five cell lines viability, CellTiter-Glo ATP luminescence, 48-72 h; max response: hits give low values
Method in brief: as §1

NIH3T3 = experiment: as above; conditions: Five cell lines viability, CellTiter-Glo ATP luminescence, 48-72 h; max response: hits give low values
Method in brief: as §1

HEK293T [1] = experiment: qHTS assay to identify novel small-molecules to repurpose for Merkel cell carcinoma treatment (AID 1296009); conditions: MCC and control cell lines, CellTiter-Glo viability, 72 h; at 44.8 µM (top of the series) unless noted; also: nearly all actives have a fitted effect of over 60% in size
Method in brief: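 After compound transfer in DMSO, plates were kept 72 hr at 37 degree celsius. Luminescent ATP signal from CellTiter-Glo served as viability measure, normalized against DMSO and no-cell controls.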

C33A = experiment: Primary qHTS to identify gynecologic anti-cancer compounds using libraries of approved drugs and bioactive compounds (AID 1345084); conditions: Gynecologic cancer cell panel viability, ATPlite luminescence, 48 h; series mostly up to 57.5 µM; also: % is scaled to controls: 0 for no effect and ±100 for the full control effect; nearly all actives have a fitted effect of over 55% in size
Method in brief: (§2)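 Luminescence from the ATPlite ATP-monitoring reagent indicates viable cell number; lower signal means cytotoxicity. Cells received compound 16 h after seeding and were exposed for 48 h across five concentrations.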

CAOV3 = experiment: as above; conditions: Gynecologic cancer cell panel viability, ATPlite luminescence, 48 h; series mostly up to 57.5 µM
Method in brief: as §2

CASKI = experiment: as above; conditions: Gynecologic cancer cell panel viability, ATPlite luminescence, 48 h; series mostly up to 57.5 µM
Method in brief: as §2

Es-2 = experiment: as above; conditions: Gynecologic cancer cell panel viability, ATPlite luminescence, 48 h; series mostly up to 57.5 µM
Method in brief: as §2

HeLa = experiment: as above; conditions: Gynecologic cancer cell panel viability, ATPlite luminescence, 48 h; series mostly up to 57.5 µM
Method in brief: as §2

Hek293T [2] = experiment: as above; conditions: Gynecologic cancer cell panel viability, ATPlite luminescence, 48 h, control line for the selectivity index; series mostly up to 57.5 µM
Method in brief: as §2

JEG-3 = experiment: as above; conditions: Gynecologic cancer cell panel viability, ATPlite luminescence, 48 h; series mostly up to 57.5 µM
Method in brief: as §2

OV90 = experiment: as above; conditions: Gynecologic cancer cell panel viability, ATPlite luminescence, 48 h; series mostly up to 57.5 µM
Method in brief: as §2

PA-1 = experiment: as above; conditions: Gynecologic cancer cell panel viability, ATPlite luminescence, 48 h; series mostly up to 57.5 µM
Method in brief: as §2

C[C@@H]1C(=O)O[C@H]2[C@H]1CC[C@@]1(C)C(=O)C=C[C@@](C)(O)[C@H]21
inactive: max response (CRL-7250) -5.99% | outcome (HEK293) | max response (HaCat) -2.04% | max response (KB-3-1) 1.69% | max response (NIH3T3) 4.77% | outcome (HEK293T [1]) | Potency (C33A) | Potency (CAOV3) | outcome (CASKI) | Potency (Es-2) | Potency (HeLa) | Potency (Hek293T [2]) | Potency (JEG-3) | Potency (OV90) | Potency (PA-1)

COc1cc(Cc2cnc(N)nc2N)c(C(C)C)cc1OC
inactive: max response (CRL-7250) -4.26% | outcome (HEK293) | max response (HaCat) -0.359% | max response (KB-3-1) 4.42% | max response (NIH3T3) 3.87% | outcome (HEK293T [1]) | Potency (C33A) | Potency (CAOV3) | outcome (CASKI) | Potency (Es-2) | Potency (HeLa) | Potency (Hek293T [2]) | Potency (JEG-3) | Potency (PA-1)

C=C1CCc2occ(C)c2[C@H]2[C@H]1[C@@]13O[C@@]1(C[C@@H](C)[C@H]3OC(C)=O)[C@H]1O[C@@]21C
inactive: max response (CRL-7250) 2.94% | outcome (HEK293) | max response (HaCat) -22% | outcome (KB-3-1) | max response (NIH3T3) -1.13% | outcome (HEK293T [1]) | Potency (C33A) | outcome (CASKI) | Potency (Es-2) | Potency (HeLa) | Potency (Hek293T [2]) | Potency (JEG-3) | Potency (PA-1)

Cc1ccccc1NC(=O)Nc1ccc(CN2C(=O)N([C@@H](CC(C)C)C(=O)N[C@@H](CC(=O)O)c3ccccc3)C(=O)C2(C)C)cc1
inactive: max response (CRL-7250) -13.5% | outcome (HEK293) | max response (HaCat) 3.16% | outcome (KB-3-1) | max response (NIH3T3) -0.819% | outcome (HEK293T [1]) | Potency (C33A) | outcome (CASKI) | Potency (Es-2) | Potency (HeLa) | Potency (Hek293T [2]) | Potency (JEG-3) | Potency (OV90) | Potency (PA-1)

O=C(O[C@@H]1O[C@H](CO)[C@@H](O)[C@H](O)[C@H]1O)c1ccccc1
inactive: outcome (CRL-7250) | outcome (HEK293) | max response (HaCat) 4.66% | outcome (KB-3-1) | max response (NIH3T3) 4.36% | outcome (HEK293T [1]) | Potency (C33A) | outcome (CASKI) | Potency (Es-2) | Potency (HeLa) | Potency (Hek293T [2]) | Potency (JEG-3) | Potency (OV90)

CC(CCc1ccc(O)cc1)O[C@@H]1O[C@H](CO[C@@H]2OC(CO)[C@H](O)[C@H]2O)[C@@H](O)[C@H](O)[C@H]1O (stereo partly specified)
inactive: max response (CRL-7250) -0.0719% | outcome (HEK293) | max response (HaCat) -7.01% | outcome (KB-3-1) | max response (NIH3T3) -1.05% | outcome (HEK293T [1]) inactive [at 17.4 µM] | Potency (C33A) | Potency (CAOV3) | outcome (CASKI) | Potency (Es-2) | Potency (HeLa) | Potency (Hek293T [2]) | Potency (JEG-3) | Potency (OV90) | Potency (PA-1)

C[C@]12CC/C(=N\OCC(=O)O)C=C1CC[C@@H]1[C@@H]2[C@@H](O)C[C@@]2(C)[C@H]1CC[C@]2(O)C(=O)CO
inactive: max response (CRL-7250) -6.4% | outcome (HEK293) | max response (HaCat) 2.89% | outcome (KB-3-1) | max response (NIH3T3) -9.49% | outcome (HEK293T [1]) | Potency (C33A) | Potency (CAOV3) | outcome (CASKI) | Potency (Es-2) | Potency (HeLa) | Potency (Hek293T [2]) | Potency (JEG-3) | Potency (OV90) | Potency (PA-1)

CN(C)C(=O)C(O)C(Cc1ccccc1)NC(=O)c1cc2cc(Cl)ccc2[nH]1 (stereo unspecified)
inactive: outcome (CRL-7250) | outcome (HEK293) | max response (HaCat) -1.1% | max response (KB-3-1) 5.45% | max response (NIH3T3) -2.44% | outcome (HEK293T [1]) | Potency (C33A) | Potency (CAOV3) | outcome (CASKI) | Potency (Es-2) | Potency (HeLa) | Potency (JEG-3) | Potency (OV90) | Potency (PA-1)

C/C=C(\C)C1C(C)=CC2CCC(OS(=O)(=O)O)C(C)C2C1/C=C/C=C/C(=O)O (stereo unspecified)
inactive: outcome (CRL-7250) | outcome (HEK293) | max response (HaCat) -12.6% | max response (KB-3-1) 7.13% | max response (NIH3T3) -0.702% | outcome (HEK293T [1]) inactive [at 17.4 µM] | Potency (C33A) | Potency (CAOV3) | outcome (CASKI) | Potency (Es-2) | Potency (HeLa) | Potency (Hek293T [2]) | Potency (JEG-3) | Potency (OV90) | Potency (PA-1)

Cn1nccc1-c1ccccc1Oc1ccc(S(=O)(=O)Nc2nccs2)cc1C#N
inactive: outcome (CRL-7250) | outcome (HEK293) | max response (HaCat) -17.4% | max response (KB-3-1) 2.49% | max response (NIH3T3) 0.589% | outcome (HEK293T [1]) | Potency (C33A) | Potency (CAOV3) | outcome (CASKI) | Potency (Es-2) | Potency (HeLa) | Potency (Hek293T [2]) | Potency (JEG-3) | Potency (PA-1)

CC(=O)OC1CCC2(C)C(CCC3(C)C2CC=C2C4CC(C)(C)CCC4(C)CCC23C)C1(C)C(=O)O (stereo unspecified)
inactive: max response (CRL-7250) -8.32% | outcome (HEK293) | max response (HaCat) -5.03% | max response (KB-3-1) 3% | max response (NIH3T3) 3.68% | outcome (HEK293T [1]) inactive [at 17.4 µM] | Potency (C33A) | outcome (CASKI) | Potency (Es-2) | Potency (HeLa) | Potency (Hek293T [2]) | Potency (JEG-3) | Potency (OV90) | Potency (PA-1)

C/C=C(/C)C(=O)OC1C2OC2C2(CO2)C2C3OC(=O)C(C)C3CCC12C (stereo unspecified)
inactive: max response (CRL-7250) -1.71% | outcome (HEK293) | max response (HaCat) 3.73% | max response (KB-3-1) 9.88% | max response (NIH3T3) -1.74% | outcome (HEK293T [1]) | Potency (C33A) | Potency (CAOV3) | outcome (CASKI) | Potency (Es-2) | Potency (HeLa) | Potency (Hek293T [2]) | Potency (JEG-3) | Potency (OV90) | Potency (PA-1)
